Assay in all cases: NCI-60 one-dose screen, 48 h (100 = growth as untreated, 0 = no growth, -100 = all killed)
For one test, the system named is SN12C renal. As to conditions: 10 µM unless noted.
For a further test, the system named is UO-31 renal. As to conditions: 10 µM unless noted.
The next test relates to TK-10 renal. To be noted: 10 µM unless noted.
A further test has as its system ACHN renal. To be noted: 10 µM unless noted.
The subject of another test is CAKI-1 renal. As to conditions: 10 µM unless noted.
In another test the test system is A498 renal. To be noted: 10 µM unless noted.
The subject of a further test is CCRF-CEM leukemia. As to conditions: 10 µM unless noted.
The subject of the next test is MOLT-4 leukemia. As to conditions: 10 µM unless noted.
In a further test the test system is SR leukemia. To be noted: 10 µM unless noted.
In another test the test system is RPMI-8226 leukemia. As to conditions: 10 µM unless noted.
Another test concerns OVCAR-8 ovarian. To be noted: 10 µM unless noted.
Another test concerns OVCAR-5 ovarian. To be noted: 10 µM unless noted.
The subject of the next test is OVCAR-4 ovarian. To be noted: 10 µM unless noted.
A further test relates to SK-OV-3 ovarian. To be noted: 10 µM unless noted.
Another test has as its system IGROV1 ovarian. To be noted: 10 µM unless noted.
The subject of a further test is OVCAR-3 ovarian. To be noted: 10 µM unless noted.
Another test deals with HS 578T breast. To be noted: 10 µM.
A further test deals with NCI/ADR-RES ovarian. To be noted: 10 µM unless noted.

For six compounds, growth results are on record in PubChem BioAssay (NCI).

Compounds without any hit were thinned out: in the full panel of roughly 83,000, 20% have a hit.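 Values shown are percent growth following 48 h exposure of cells in 96-well plates to a single concentration of compound; below 10 was considered active.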 Unmarked numbers belong to inactive results. Calls of active or inactive are those of the source.

Take `COc1ccc(C2=Nn3c(nnc3-c3ccc(Cl)cc3N)SC2)cc1`: the growth was 99% in the test on SN12C renal; 83.4% in the test with UO-31 renal; 130% with TK-10 renal; 97% with ACHN renal; 92.9% in the test on CAKI-1 renal; 118% with A498 renal. The growth in the test on CCRF-CEM leukemia was 73.2%; in the test with MOLT-4 leukemia it was 101%; in the test with SR leukemia it was 102%; with RPMI-8226 leukemia, 103%; in the test with OVCAR-8 ovarian it was 98.1%; in the test on OVCAR-5 ovarian, 99.5%. The growth in the test with OVCAR-4 ovarian is 103%; in the test with SK-OV-3 ovarian, 102%; in the test on IGROV1 ovarian, 114%; in the test on OVCAR-3 ovarian it was 114%; in the test on HS 578T breast it was 113%; in the test on NCI/ADR-RES ovarian, 115%.

`CC(=O)c1c(C)nc(-c2cc(C)cc(Cl)c2)nc1-c1cccc(Oc2ccccc2)c1`: the growth in the test with SN12C renal was 80.1%; with UO-31 renal, 85.2%; with TK-10 renal it was 93.6%; with ACHN renal, 99.6%; in the test with CAKI-1 renal, 68.2%; with A498 renal it was 41.3%. The growth is 32.5% in the test on CCRF-CEM leukemia; 27.9% with MOLT-4 leukemia; 10.1% with SR leukemia; 46.4% in the test with RPMI-8226 leukemia; 91.8% in the test with OVCAR-8 ovarian; 107% in the test on OVCAR-5 ovarian. For the same compound, the growth was 85.1% in the test with OVCAR-4 ovarian; 84% with SK-OV-3 ovarian; 77.7% in the test on IGROV1 ovarian; 38.6% in the test with OVCAR-3 ovarian; 59.8% in the test on HS 578T breast; 25.1% in the test on NCI/ADR-RES ovarian.

For the compound `COc1ccc(-c2nsc3c2NC(=O)CC3c2cccc(F)c2)cc1` (stereo not drawn), the growth with SN12C renal was 55.7%; in the test with UO-31 renal, 70.5%; in the test with TK-10 renal it was 51.6%; in the test on ACHN renal it was 66.2%; with CAKI-1 renal, 38.5%; with A498 renal, 28.7%. In addition, the growth in the test on CCRF-CEM leukemia was 49.5%; in the test with MOLT-4 leukemia, 41.6%; with SR leukemia, 15.4%; in the test with RPMI-8226 leukemia it was 47.1%; in the test on OVCAR-8 ovarian, 60.4%; in the test on OVCAR-5 ovarian it was 57%. The growth in the test with OVCAR-4 ovarian is 92.1%; with SK-OV-3 ovarian it was 58.9%; in the test on IGROV1 ovarian it was 57.2%; with OVCAR-3 ovarian, 9.37% (active); in the test with HS 578T breast, 79.1%; in the test with NCI/ADR-RES ovarian it was 22.8%.

For `[Ag].[Ag].[NH-]S(=O)(=O)c1ccc(N=Nc2cc(N=Nc3ccc(S([NH-])(=O)=O)cc3)c3c(NC(=O)C(Cl)Cl)cccc3c2OC(=O)C(Cl)Cl)cc1.[c-]1nccs1.[c-]1nccs1`, the growth in the test on SN12C renal was 89.6%; in the test on UO-31 renal it was 69.4%; in the test on TK-10 renal it was 108%; in the test with ACHN renal it was 52.3%; with CAKI-1 renal, 59.1%; with A498 renal it was 101%. Further, the growth was 44.7% in the test on CCRF-CEM leukemia; 78.4% with MOLT-4 leukemia; 72.1% with SR leukemia; 83.5% in the test on RPMI-8226 leukemia; 68.3% in the test on OVCAR-8 ovarian; 120% in the test on OVCAR-5 ovarian. Also, the growth is 110% with OVCAR-4 ovarian; 114% in the test on SK-OV-3 ovarian; 76.2% with IGROV1 ovarian; 72.7% with OVCAR-3 ovarian; 76.3% with HS 578T breast; 90.4% in the test with NCI/ADR-RES ovarian.

`COc1cc(C2C=C(C)N=C3SC=NN32)cc(OC)c1OC` (stereo not drawn): the growth is 100% in the test with SN12C renal; 99.5% with UO-31 renal; 109% with TK-10 renal; 102% in the test on ACHN renal; 99% in the test on CAKI-1 renal; 90.9% with A498 renal. The growth is 90.7% with CCRF-CEM leukemia; 97.2% in the test on MOLT-4 leukemia; 102% with SR leukemia; 98.9% in the test with RPMI-8226 leukemia; 92% with OVCAR-8 ovarian; 91.6% in the test with OVCAR-5 ovarian. In addition, the growth is 103% in the test on OVCAR-4 ovarian; 111% in the test with SK-OV-3 ovarian; 118% with IGROV1 ovarian; 116% in the test with OVCAR-3 ovarian; 106% in the test on HS 578T breast; 104% in the test on NCI/ADR-RES ovarian.

`Cc1ccc(S(=O)(=O)NC(CCC(=O)Nc2ccc(Cl)cc2)C(=O)Nc2ccc(Cl)cc2)cc1` (stereo not drawn): the growth with SN12C renal is 39.8%; with UO-31 renal, 38.2%; with TK-10 renal it was 25.7%; with ACHN renal, 30%; in the test with CAKI-1 renal, 41.9%; in the test with A498 renal it was -0.58% (active). In addition, the growth in the test on CCRF-CEM leukemia was 4.45% (active); in the test on MOLT-4 leukemia, 10.7%; in the test with SR leukemia, -18.2% (active); in the test on RPMI-8226 leukemia it was 13.5%; in the test with OVCAR-8 ovarian, 39.2%; in the test with OVCAR-5 ovarian, 67.8%. In addition, the growth in the test on OVCAR-4 ovarian was 26.3%; in the test with SK-OV-3 ovarian it was 26.2%; with IGROV1 ovarian, 34.6%; in the test on OVCAR-3 ovarian, 7.96% (active); with HS 578T breast, 29.8%; in the test with NCI/ADR-RES ovarian, 39.6%.
